Data reported in PubChem BioAssay (Tox21).
Inconclusive results are not listed. Values without a mark were called inactive. Active and inactive are the calls of the source. The call rests on the fitted dose curve; in most records, active means well fitted cell-killing curve with a large enough effect in the repeat runs; inconclusive means weak or mixed curves, or effect the other way; inactive means flat fitted curve, though single readings scatter.

Test: qHTS assay to identify small molecule antagonists of the estrogen receptor alpha (ER-alpha) signaling pathway using the BG1 cell line in the presence of 0.1 nM 17-beta-estradiol - cell viability counter screen (AID 1259241); further: nearly all actives have a fitted effect of over 40% in size
Settings: VM7Luc4E2 (BG1) viability, CellTiter-Fluor protease, 22 h, 0.1 nM estradiol agonist added; series mostly up to 92.4 µM; activity change, negative = cytotoxicity: at the top concentration
Source text: National Center for Advancing Translational Sciences [NCATS]
NIH Chemical Genomics Center [NCGC]
U.S. Environmental Protection Agency [EPA]
National Institutes of Environmental Health Sciences [NIEHS]
National Toxicology Program [NTP]
U.S. Food and Drug Administration [FDA]
Estrogen receptor (ER), a member of the nuclear hormone receptor plays an important role in development, metabolic homeostasis and reproduction. Two subtypes of ER, ER-alpha and ER-beta, have similar expression patterns with some uniqueness in both types. Endocrine disrupting chemicals (EDCs) and their interactions with steroid hormone receptors like ER causes disruption of normal endocrine function. Therefore, it is important to understand the effect of environmental chemicals in ER signaling pathway. For identifying ER antagonists, VM7Luc4E2 cell line was used to screen against Tox21 compound libraries.
VM7Luc4E2 cell line (provided by Denison MS, University of California) endogenously express full-length ER-alpha and is stably transfected with a plasmid containing four estrogen responsive elements (ERE) upstream of a luciferase reporter gene. The current screening for identification of ER-alpha inhibitors against Tox21 compound libraries used lower concentration (0.1 nM) of 17beta-Estradiol as a stimulator. The cytotoxicity of the Tox21 compound libraries against VM7Luc4E2 cell line was tested by measuring live-cell protease activity using CellTiter-Fluor assay in the same wells.
Tox21 Assay Protocol Summary:
VM7Luc4E2 cells were cultured in phenol red free assay medium containing 10% charcoal stripped FBS for 5 days prior to the assay. The cells were dispensed at 4,000 cells/well in 4 uL of assay medium into white wall/solid-bottom 1536-well plates (Corning Life Sciences, Corning, NY) using a Multidrop Combi (ThermoFisher Scientific, Waltham, MA) dispenser. After the assay plates were incubated at 37C and 5% CO2 for 24 hr, 23 nL of compounds dissolved in DMSO, positive controls or DMSO only was transferred to the assay plates by a Pintool station (Kalypsys, San Diego, CA). The transfer of compounds was followed by the addition of 1 uL of 0.1 nM (final concentration) agonist (17beta-Estradiol)/assay medium using a Flying Reagent Dispenser (FRD, Aurora Discovery, San Diego, CA). The plates were incubated at 37C and 5% CO2 for 22 hr. For cytotoxicity assay, 1 uL of CellTiter-Fluor reagent (Promega Corporation, Madison, WI) was added to each well using the FRD and after 30 min incubation at 37C and 5% CO2, The fluorescence intensity was measured using ViewLux plate reader (PerkinElmer, Shelton, CT).
On the % scale 0 is the no-effect control and ±100 the full control effect; potency means the concentration at half of the fitted maximal effect.

First: COc1cc(-c2nc(NC(=O)c3cc4cc(C)cc(C)c4n3CC(=O)O)sc2CCC2CCCCC2)c(OC)cc1Cl
Second: CCCCN1C(=O)[C@@H]([C@H](O)C2CCCCC2)NC(=O)C12CCN(Cc1ccc(Oc3ccc(C(=O)O)cc3)cc1)CC2
The “activity change, negative = cytotoxicity” value of the first is lower: -13.4% for the first, -6.99% for the second.

First: O=C1CCCc2c1cc1ccc3cccc4ccc2c1c34
Second: O=C(Nc1cccc([N+](=O)[O-])c1)c1cc2ccccc2cc1O
The “activity change, negative = cytotoxicity” value of the first is lower: 1.28% for the first, 2.53% for the second.

First: CCC(C)(C)C1CCCCC1OC(C)=O (stereo not given)
Second: C=C(C)C(=O)OCC[N+](C)(C)C
The “activity change, negative = cytotoxicity” value of the first is lower: 0.427% for the first, 3.09% for the second.

Going from `COc1ccc(C(=O)/C(Br)=C\C(=O)O)cc1` to `CC1(C)CCC(C)(C)c2cc(C(=O)Nc3ccc(C(=O)O)cc3)ccc21`, the “activity change, negative = cytotoxicity” value rises from -18.3% to 0.732%.

Going from `O=CC=C(c1ccccc1)c1ccccc1` to `CCN(C(=O)N(CC)c1ccccc1)c1ccccc1`, the “activity change, negative = cytotoxicity” value rises from -20.3% to 12%.

Compared with `Oc1ccc(Cl)cc1Sc1cc(Cl)ccc1O`, `CCCCN(CCCC)c1ccc(C(=O)c2ccccc2C(=O)O)c(O)c1` is higher in “activity change, negative = cytotoxicity” value: -19.4% for the first, -0.396% for the second.

Compared with `OCCCCCCCCCCCCBr`, `CCCCCOC(=O)CCCC` is higher in “activity change, negative = cytotoxicity” value: 2.12% for the first, 4.97% for the second.

First: CC(C)C(C)(C)C(C)(C)C(C)(C)S
Second: C/C=C1/C(=O)C[C@H]2[C@@H]3CCC4=CC(=O)CC[C@]4(C)[C@H]3CC[C@]12C
The “activity change, negative = cytotoxicity” value of the first is higher: 0.431% for the first, -17.8% for the second.

Compared with `O=C(NO)C1(NS(=O)(=O)c2ccc(Oc3ccc(F)cc3)cc2)CCOCC1`, `O=C(Oc1ccccc1)c1ccccc1C(=O)Oc1ccccc1` is lower in “activity change, negative = cytotoxicity” value: -15.8% for the first, -19.6% for the second.

Compared with `Oc1c(Cl)cc(Cl)c2cccnc12`, `Cc1ccc(O)c2ncccc12` is lower in “activity change, negative = cytotoxicity” value: -14.2% [at 42.5 µM] for the first, -26.9% [at 42.5 µM] for the second.

Compared with `O=C1Cc2cc(CCN3CCN(c4nsc5ccccc45)CC3)c(Cl)cc2N1`, `OCCN1CCN(CC/C=C2/c3ccccc3Sc3ccc(C(F)(F)F)cc32)CC1` is higher in “activity change, negative = cytotoxicity” value: -15.3% [at 42.5 µM] for the first, -2.83% [at 42.5 µM] for the second.

Going from `CC1=C(C(=O)OC(C)C)C(c2cccc([N+](=O)[O-])c2)C(C(=O)OC2CN(C(c3ccccc3)c3ccccc3)C2)=C(N)N1` (stereo not given) to `Fc1ccc(C(c2ccc(F)cc2)N2CCN(C/C=C/c3ccccc3)CC2)cc1`, the “activity change, negative = cytotoxicity” value rises from -19.2% [at 42.5 µM] to -7.65% [at 42.5 µM].

First: Clc1ccc(C(Cn2ccnc2)OCc2ccc(Sc3ccccc3)cc2)c(Cl)c1 (stereo not given)
Second: CSc1ccc2c(c1)C(N1CCN(C)CC1)Cc1ccccc1S2 (stereo not given)
The “activity change, negative = cytotoxicity” value of the first is lower: -0.695% [at 42.5 µM] for the first, 3.4% [at 42.5 µM] for the second.

First: CSc1ccc(C(=O)c2[nH]c(=O)[nH]c2C)cc1
Second: CCCCCCCCOc1ccccc1C(=O)Nc1ccc(C(=O)OCC[N+](C)(CC)CC)cc1
The “activity change, negative = cytotoxicity” value of the first is lower: 2.21% [at 42.5 µM] for the first, 4.9% [at 42.5 µM] for the second.

First: Cc1nc(-c2ccc3c(c2)CCN(CCC2CCC(NC(=O)/C=C/c4ccc(F)cc4)CC2)CC3)no1 (stereo not given)
Second: CCCCN1CCCC[C@H]1C(=O)Nc1c(C)cccc1C
The “activity change, negative = cytotoxicity” value of the first is lower: -5.12% [at 42.5 µM] for the first, -1.62% [at 42.5 µM] for the second.

In the case of `Cc1[nH]nc2c1N=C(c1ccccc1Cl)c1cc([N+](=O)[O-])ccc1N2`, the Potency is reported as 27.3 µM (active).
In the case of `O=C1C=CC(=O)N1`, the Potency is reported as 55.9 µM (active).
With `CCCCCCCC/C=C\CCCCCCCCOCCO` the Potency was 63.1 µM (active).
For `Oc1ccc2cc(SSc3ccc4cc(O)ccc4c3)ccc2c1`, the Potency was “inactive”.
With `O=[N+]([O-])c1cc(Cl)c(Cl)c(Cl)c1Cl` the Potency was 68.3 µM (active).
With `CCCCCCCCCCn1cc[n+](CCCCCCCCCC)c1C` the Potency was 68.7 µM (active).
With `On1ccccc1=S` the Potency was 9.59 µM (active).
For `CC(C)(C)C1CCC(CC2=C(O)c3ccccc3C(=O)C2=O)CC1` (stereo not given), the Potency was 29.8 µM (active).
With `Cc1cc(O)c2ccccc2c1O` the Potency was 29.8 µM (active).
With `CCCN(CCC)c1c([N+](=O)[O-])cc(C(F)(F)F)c(N)c1[N+](=O)[O-]` the Potency was 60.9 µM (active).
